Mcl1-Bid inh = Mcl-1/Bid interaction inhibition. Q07820. TR-FRET Mcl-1/Bid-Dy647 peptide binding, 1536-well. inhibition, % at 21.7 µM. 220,000 tested, 0.97% active. AID 1021;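 active means compounds that cut the binding signal by more than half at the single screening dose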;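 further: His-tagged Mcl-1 with europium anti-His antibody binding Bid BH3 peptide; 0% = Mcl-1 plus peptide wells and 100% = peptide-only wells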
Target sequence (Q07820 whole entry, looked up): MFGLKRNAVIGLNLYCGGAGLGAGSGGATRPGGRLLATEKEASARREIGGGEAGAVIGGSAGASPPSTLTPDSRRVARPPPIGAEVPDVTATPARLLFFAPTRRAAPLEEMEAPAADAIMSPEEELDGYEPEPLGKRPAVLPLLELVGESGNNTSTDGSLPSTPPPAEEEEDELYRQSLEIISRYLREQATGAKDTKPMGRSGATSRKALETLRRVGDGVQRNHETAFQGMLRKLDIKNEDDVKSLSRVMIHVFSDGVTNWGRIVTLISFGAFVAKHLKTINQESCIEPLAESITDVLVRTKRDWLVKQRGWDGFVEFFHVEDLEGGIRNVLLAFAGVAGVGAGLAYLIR
zVAD death inh = blocks zVAD induced death of L929 cells | L929 zVAD necroptosis rescue, ATP luminescence, 24 h; with zVAD 60 µM | viability rescue, % at 10 µM | 220,000 tested, 0.38% active | AID 1377;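 active means activation, scaled between plate controls, above about 75%, limit read from the data; inactive means activation under that limit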;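 further: 0% = zVAD with DMSO and 100% = DMSO alone without zVAD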
TNF necrop inh = TNF-alpha cell death inhibition in Jurkat FADD-/- cells | activation (protection from cell death), % at 10 µM | Jurkat FADD-/- TNF necroptosis rescue, ATP luminescence, 24 h; 0 = TNF only, 100 = no-TNF cells | 220,000 tested, 0.068% active | AID 463075;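 active means activation, meaning protection from cell death, of at least 50% relative to plate controls; inactive means activation below 50%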;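 further: necroptosis triggered by 40 ng/mL TNF-alpha added together with compound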
Mcl1 Noxa PPI = Mcl-1/Noxa interaction inhibition | inhibition, % at 21.7 µM | 220,000 tested, 1.5% active | TR-FRET Mcl-1/Noxa peptide binding, 2 h;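 active means compounds that cut the protein-peptide binding signal by more than 50% relative to plate controls in a single-dose test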;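 further: His-tagged Mcl-1 with rhodamine Noxa BH3 peptide and terbium anti-His antibody; 0% = Mcl-1 plus Noxa peptide wells and 100% = peptide-only wells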
MCL1 BIM primary = MCL1-BIM-BH3 interaction inhibition (human); Q07820; GST-MCL1 / FITC-Bim-BH3 fluorescence polarization; inhibition, % at 10.9 µM; 320,000 tested, 0.68% active; AID 2057;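 active means inhibition above the mean inhibition of all tested compounds plus 3 SD, set per campaign, cut at about 40% in these data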;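 further: 0% = DMSO wells and 100% = unlabeled Bim-BH3 peptide control; higher means more loss of mP so more displacement of Bim peptide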
Mcl-1 Bim block = human Bim-Mcl-1 interaction inhibition; Bead-based flow cytometry, Bim peptide-Mcl-1 binding; Q07820; AID 1009; 190,000 tested, 0.1% active; inhibition, % at 10 µM; in the data active means inhibition above about 40%;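 further: 0% = no compound tracer wells and 100% = peptide blocker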
Bcl-xL conf = Bcl-xL (human) inhibition, MCL1 counter-screen confirmation; shares compounds with MCL1 BIM primary; GST-Bcl-xL / FITC-Bim BH3 peptide FP binding; inhibition, % at 10.9 µM; 1,700 tested, 54% active;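 active means inhibition above a cutoff equal to the mean inhibition of all tested compounds plus 3 SD, cut at about 30% in these data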;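 further: 0% = DMSO wells and 100% = unlabeled Bim BH3 control peptide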
Target sequence (Q07817 whole entry, looked up): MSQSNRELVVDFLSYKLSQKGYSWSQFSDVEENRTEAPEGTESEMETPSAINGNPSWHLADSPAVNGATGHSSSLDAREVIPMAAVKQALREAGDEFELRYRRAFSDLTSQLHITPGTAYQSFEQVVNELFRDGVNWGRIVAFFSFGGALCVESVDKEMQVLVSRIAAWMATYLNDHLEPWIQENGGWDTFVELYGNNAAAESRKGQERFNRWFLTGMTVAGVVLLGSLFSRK
MCL1 inh confirm = confirmation of human MCL1 and BIM-BH3 interaction inhibitors; shares compounds with MCL1 BIM primary; GST-MCL1 / FITC-Bim-BH3 fluorescence polarization; inhibition, % at 10.9 µM; 1,700 tested, 61% active; AID 2168;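 active means inhibition above the average of all tested compounds plus 3 SD, cut at about 40% in these data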;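 further: 0% = DMSO wells and 100% = unlabeled Bim-BH3 control peptide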
Numbers without * were called inactive; / = no result shown; + = active, no number. Rows were chosen to be rich in hits. Some 2.4% of all compounds tested hit in one or more screens of this group.

SMILES	Mcl1-Bid inh	zVAD death inh	TNF necrop inh	Mcl1 Noxa PPI	MCL1 BIM primary	Mcl-1 Bim block	Bcl-xL conf	MCL1 inh confirm
CC(Oc1ccc(F)cc1)C(=O)Oc1ccc(N(C)S(=O)(=O)c2ccccc2)cc1 (stereo not given)	/	/	/	/	1.2	/	/	/
CC(C)=CCc1c(O)c(CC=C(C)C)c2c(c1O)-c1cc(O)c(O)cc1CC2	/	/	/	/	55.2*	/	40.8*	75.8*
Cc1ccc(CC(=O)O/N=C(\N)c2ccncc2)cc1	/	/	/	/	-3.7	/	/	/
CSc1nc(N)nc(C(C)C)n1	6.5	1.2	1.1	-1.6	66.4*	/	11.6	18.7
COc1cccc2c1C(=O)c1c(O)c3c(c(O)c1C2=O)C[C@](O)(C(C)=O)C[C@H]3O[C@@H]1C[C@@H](N)[C@@H](O)[C@@H](C)O1	/	/	/	/	+	/	+	+
COc1ccc(Cl)cc1C(=O)Nc1ccncc1	/	/	/	/	-4.5	/	/	/
CCN(CC)C(=O)Oc1ccc2c(c1)O/C(=C\c1ccco1)C2=O	/	/	/	/	1.2	/	/	/
Nc1ccc2c(c1)C/C(=C/c1ccco1)C2=O	-82.8	45.7	-1.4	36.6	105.3*	-3.0	97.3*	106.1*
CCOC(=O)C1Nc2ccc(Br)cc2C2C=CCC12 (stereo not given)	/	/	/	/	44.3*	/	9.2	9.2
O=C(CSc1nc2ncccc2[nH]1)Nc1ccccc1-c1ccccc1	/	/	/	/	-2.7	/	/	/
CCc1cc[n+](-c2nc([O-])sc2C=O)cc1	-34.8	0.1	-3.0	-1.8	135.8*	-1.0	82.8*	119.1*
CCOC(=O)C1=C(CSc2nc3c(cc2C#N)CN(C)CC3)OC(N)=C(C#N)C1c1ccccc1 (stereo not given)	-16.4	-0.3	-0.5	32.6	84.6*	-4.0	16.4	8.4
CCN(CC)c1ccc(/C=C/C(=O)C2C(=O)C=C(C)OC2=O)cc1 (stereo not given)	-46.3	1.1	-3.9	24.8	79.4*	/	78.8*	124.8*
Cc1ccc(Cn2cc(SCC(N)=O)c3ccccc32)cc1	-14.2	0.3	0.0	8.1	1.7	0.0	/	/
O=C(O)C1Nc2c(Cl)cc(Cl)cc2C2C=CCC12 (stereo not given)	/	/	/	/	105.1*	/	51.9*	90.7*
C/C(=N\NC(=O)CSc1nc(C)cc(C)n1)c1cccc([N+](=O)[O-])c1	12.2	0.8	0.7	3.3	5.0	-4.0	/	/
CCOc1ccccc1C(=O)NCC(=O)NNC(=O)CN(C)S(=O)(=O)c1ccc(Cl)cc1	/	/	/	/	4.5	/	/	/
Cc1c(NC(=O)C(C)OC(=O)c2cc(-c3cccc4ccccc34)nc3ccccc23)c(=O)n(-c2ccccc2)n1C (stereo not given)	0.6	0.0	1.8	13.4	86.4*	-3.0	26.1	30.4
Cc1ccc(C(=O)N/N=C(/CC(=O)c2cccs2)C(F)(F)F)cc1	-10.9	0.9	1.4	34.2	-4.0	-6.0	/	/
O=C1CCCC(O)=C1N=Nc1cccc(C(=O)O)c1	-42.7	1.7	0.7	56.7*	40.3*	0.0	11.4	35.3
COC(=O)C1=C(CSc2nc3c(cc2C#N)CN(C)CC3)OC(N)=C(C#N)C1c1ccccc1F (stereo not given)	-23.4	-0.2	-3.7	33.9	99.9*	-5.0	23.2	21.3
COc1ccc(OCc2cc(C(=O)NCCN3CCCc4ccccc43)no2)c(Cl)c1	/	/	/	/	-10.0	/	/	/
COc1ccc2c(c1)c1nc3ccccc3nc1n2CC(=O)OC(C)C	16.6	-0.4	-12.5	7.2	59.5*	0.0	106.0*	139.7*
COC(=O)CCCC1=CC2=CC(=O)C(C)(OC(=O)C3CCCC3)C(=O)C2=CO1 (stereo not given)	-61.6	0.5	-0.2	42.2	62.5*	/	41.1*	62.6*
O=C(O)C1Nc2c(Cl)cc(Cl)c(Cl)c2C2C=CCC12 (stereo not given)	/	/	/	/	102.7*	/	123.0*	167.7*
SMILES	Mcl1-Bid inh	zVAD death inh	TNF necrop inh	Mcl1 Noxa PPI	MCL1 BIM primary	Mcl-1 Bim block	Bcl-xL conf	MCL1 inh confirm
O=c1oc(-c2ccc(Br)o2)nc2ccccc12	26.1	0.8	-3.7	37.1	97.7*	-13.0	-2.0	12.8
CC1(C)Cc2c(cnn2-c2cccc(F)c2)C(NC(=O)CCc2cnccn2)C1 (stereo not given)	/	/	/	/	5.1	/	/	/
C[C@H](NC(=O)c1ccccc1Cl)C(=O)NCc1cccs1	-29.2	1.1	-0.4	10.9	-21.7	-1.0	/	/
CCc1[nH]c(=O)c(C#N)c2c1CSC(C)(C)C2	-8.2	1.4	-2.0	8.3	8.1	0.0	/	/
O=C(Nc1c(-c2ccccc2)nc2ccccn12)c1ccccc1F	/	/	/	/	6.4	/	/	/
O=C(c1nc2ccc(Cl)cn2c1CN1CCCC1)N1CCc2ccccc2C1	/	/	/	/	67.4*	/	62.7*	87.2*
CC(C)c1ccc(/C=C2\Oc3c(ccc(O)c3CN3CCN(C)CC3)C2=O)cc1	-24.0	0.9	0.3	4.0	35.7	1.0	/	/
Cc1ccc(C(=O)OCC(=O)NC(=O)c2ccc(C(C)(C)C)cc2)c(O)c1	/	/	/	/	69.8*	/	-4.4	-5.8
O=C(COC(=O)c1cccc(Br)c1)NCCNC(=O)COC(=O)c1cccc(Br)c1	/	/	/	/	-13.3	/	/	/
COc1ccc(CN2CCCC(CO)(Cc3ccc(F)cc3)C2)c(OC)c1OC (stereo not given)	/	/	/	/	1.2	/	/	/
O=S(=O)(c1cc(O)ccc1O)c1cccc2c(S(=O)(=O)c3cc(O)ccc3O)cccc12	/	/	/	/	45.8*	/	23.9	51.7*
CCOC(=O)C1CCCN(C(=O)C2c3ccccc3Oc3ccccc32)C1 (stereo not given)	3.1	-0.2	0.2	6.7	+	-3.0	42.0*	55.4*
OCCNc1nc(Nc2ccccc2)nc2ccccc12	7.5	-0.3	-1.1	44.3	2.6	2.0	/	/
COc1ccc(S(=O)(=O)NC(C)CCc2ccccc2)cc1 (stereo not given)	-12.7	3.1	1.5	6.2	9.7	-4.0	/	/
Cc1cccc(N(C)Cc2nnc(-c3cccc(Br)c3)o2)c1	/	/	/	/	1.6	/	/	/
CC(C)(C)OC(=O)NC(Cc1ccccc1)C(=O)N1CCC(C(=O)NCC(=O)Nc2ccc(F)cc2)CC1 (stereo not given)	/	/	/	/	122.0*	/	111.3*	141.4*
O=C(O)c1cc(O)c2c(c1)C(=O)c1cc(O)cc(O)c1C2=O	6.8	-1.1	-3.7	61.7*	40.6*	1.0	20.9	33.9
CCS(=O)(=O)N1CCN(c2ccc(C(=O)N3CCOCC3)cc2[N+](=O)[O-])CC1	17.2	-0.7	0.0	16.0	-3.0	/	/	/
